In PubChem BioAssay (EPA / NIEHS):
The source made the active and inactive calls. How the source made its calls: active means hit-call score of the fitted dose curve at least 0.9, where 1 is the maximum; inactive means score below 0.9.

Test: CCTE_Harrill_HTTr_Viability_MCF7: CCTE's 6-hour Cell Viability Assessment for the High-Throughput Transcriptomics (HTTr) Platform, in MCF-7 cells cultured in DMEM + 10% fetal bovine serum, Harrill Lab (AID 2284010)
Description: This is a cell-based assay that evaluates cell viability using high content imaging to evaluate membrane integrity using propidium iodide dye exclusion in a 384 well format.One of seven assay components measured from the CCTE_Harrill_HTTr_Viability assay. This was part of a full screening experiment. This is a cell-based assay that evaluates cell viability in MCF-7 cells cultured in DMEM + 10% fetal bovine serum. High content imaging is used to evaluate membrane integrity using propidium iodide dye exclusion. Measurements are taken at 6 hours after chemical dosing in 384-well format.The assay component endpoint CCTE_Harrill_HTTr_Viability_MCF7 was analyzed with bidirectional fitting relation to DMSO as the negative control and baseline of activity. Using a type of viability reporter, gain-of-signal activity can be used to evaluate membrane integrity using propidium iodide dye exclusion to understand changes in cytotoxicity. To generalize the intended target to other relatable targets, this assay endpoint is annotated to cell cycle, where the subfamily is cytotoxicity.
Chemicals were tested in MCF7 cells in an eight point dilution series with a six hour exposure duration.
With C/C(=N\NC(=O)Nc1cc(F)cc(F)c1)c1ncccc1C(=O)O the outcome was “inactive”. For CCOP(=S)(NC(C)C)Oc1ccccc1C(=O)OC(C)C (stereo not given), the outcome was “inactive”. With Nc1ccc([N+](=O)[O-])cc1Cl the outcome was “inactive”. With Cc1ccc(O)cc1C the outcome was “inactive”. In the case of c1ccc2c(c1)sc1ccccc12, the outcome is reported as “inactive”. For CCOC(=O)c1ccccc1C(=O)OCC, the outcome was “inactive”. For OCC1CO1 (stereo not given), the outcome was “inactive”. With O=[N+]([O-])c1ccccc1 the outcome was “inactive”. For CCCCOCC1CO1 (stereo not given), the outcome was “inactive”. With Nc1ccc2ccccc2c1 the outcome was “inactive”. With ClC(Cl)c1ccccc1 the outcome was “inactive”. With CCCCN(CCCC)SN(C)C(=O)Oc1cccc2c1OC(C)(C)C2 the outcome was “inactive”. In the case of O=C(O)C1C(C(=O)O)C2(Cl)C(Cl)=C(Cl)C1(Cl)C2(Cl)Cl (stereo not given), the outcome is reported as “inactive”. For CCCCCCCc1ccc(O)cc1, the outcome was “inactive”. For CCC1(c2ccccc2)C(=O)N=C(O)NC1=O (stereo not given), the outcome was “inactive”. With O=P(OCC(Br)CBr)(OCC(Br)CBr)OCC(Br)CBr (stereo not given) the outcome was “inactive”. With CCNc1nc(Cl)nc(NC(C)(C)C)n1 the outcome was “inactive”. With ClC(Cl)=C(c1ccc(Cl)cc1)c1ccccc1Cl the outcome was “inactive”. For Clc1ccc(Oc2ccccc2)cc1, the outcome was “inactive”. With Cc1ccc(N)cc1N the outcome was “inactive”. In the case of CSC(C)(C)C=NO, the outcome is reported as “inactive”. In the case of CCCCN(CCCC)N=O, the outcome is reported as “inactive”. For O=C(O)CF, the outcome was “inactive”. In the case of ClC1=C(Cl)C2(Cl)C3C(Cl)C(Cl)CC3C1(Cl)C2(Cl)Cl (stereo not given), the outcome is reported as “inactive”. With c1ccc(OP(Oc2ccccc2)Oc2ccccc2)cc1 the outcome was “inactive”. For CCOc1ccc(C(C)(C)COCc2cccc(Oc3ccccc3)c2)cc1, the outcome was “inactive”. With CN(C)C(=O)Cl the outcome was “inactive”. With Nc1ccc(Cl)cc1 the outcome was “inactive”. In the case of CCOP(=S)(Oc1ccc([N+](=O)[O-])cc1)c1ccccc1 (stereo not given), the outcome is reported as “inactive”. For N#Cc1ccc(O)cc1, the outcome was “inactive”. For CC(C)(C)N(NC(=O)c1ccc(Cl)cc1)C(=O)c1ccccc1, the outcome was “inactive”. In the case of CC(C)(C)OOC(C)(C)C, the outcome is reported as “inactive”. For O=S(=O)(c1ccc(O)cc1)c1ccc(O)cc1, the outcome was “inactive”. In the case of O=NN1CCCC1, the outcome is reported as “inactive”. For O=P1(N(CCCl)CCCl)NCCCO1 (stereo not given), the outcome was “inactive”. For CCCCC(CC)COP(=O)(Oc1ccccc1)Oc1ccccc1 (stereo not given), the outcome was “inactive”. In the case of Cc1cccc(N)c1, the outcome is reported as “inactive”. For CCCCN(CC)C(=O)SCCC, the outcome was “inactive”. For CCCN(CCC)c1c([N+](=O)[O-])cc(C(C)C)cc1[N+](=O)[O-], the outcome was “inactive”. For CC(Cl)(Cl)C(=O)O, the outcome was “inactive”.
